# Experimental data published in PubChem BioAssay.
# Active and inactive are the calls of the source. Unless noted, the rule behind the calls is not given here.
# Assays:
# [1] = compounds binding Alexa647 anti-His antibody – biochemical, small-molecule microarray, 635 nm fluorescence, artefact control for SMM control protein annotation, primary screen (AID 1128); details: higher = more signal;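 note: score merges feature fluorescence with signal-to-noise for each printed compound spot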
# [2] = tested on: Human papillomavirus type 1a E7 protein (residues 1-88); assay: HPV1a E7 small-molecule binders, primary screen, biochemical, small-molecule microarray, residues 1-88, 635 nm (AID 1129); details: small-molecule microarray binding, fluorescence 635 nm; higher = more signal
# [3] = target: Focal adhesion kinase 1 (Homo sapiens) (UniProt Q05397); assay: PTK2 protein binding on printed compound slides – biochemical, small-molecule microarray, 635/667 nm fluorescence, BSA, DTT, primary screen (AID 1130); details: 635 nm fluorescence, higher = more signal;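 note: composite of spot emission at 667 nm and signal to noise over triplicate slides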
# [4] = tested on: Fibrinogen (Alexa647-labelled); assay: Alexa647-fibrinogen binding to printed small molecules – biochemical, small-molecule microarray, 635/667 nm fluorescence, artefact control for SMM control-protein annotation, profiling panel (AID 1131); details: fibrinogen-A647 binding fluorescence, higher = more signal;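 note: z-score merges 667 nm fluorescence with per-spot signal-to-noise over triplicate slides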
# [5] = target: Follistatin (Homo sapiens) (UniProt P19883); assay: FST protein binding to printed compounds – biochemical, small-molecule microarray, 635/667 nm fluorescence, primary screen (AID 1132); details: 635 nm fluorescence, higher = more signal
# [6] = target: Fibroblast growth factor 2 (Homo sapiens) (UniProt P09038); assay: basic fibroblast growth factor binding to printed compounds – biochemical, small-molecule microarray, 635/667 nm fluorescence, primary screen (AID 1133); details: FGF2, fluorescence 635/667, higher = more signal
# [7] = JC-1 mitochondrial potential readout, lung cancer cells – cell-based, A549, JC-1 fluorescence, basal, 24 h, 100 nL, profiling panel (AID 1138); details: higher = more signal;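 note: A549 lung adenocarcinoma cells under basal conditions with no added stimulus; test concentration not given here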
# Lefty1 = Lefty1 protein binding to printed compounds – biochemical, small-molecule microarray, 635/667 nm fluorescence, primary screen (AID 1139); details: fluorescence 635/667, higher = more signal
# [8] = tested on: wheat germ agglutinin (Triticum aestivum), Alexa647-labelled; assay: Alexa647-WGA lectin binding to printed small molecules – biochemical, small-molecule microarray, 635/667 nm fluorescence, artefact control for SMM control-protein annotation, profiling panel (AID 1140); details: WGA-A647 binding, 635 nm fluorescence, higher = more signal;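 note: score merges 667 nm feature emission with signal to noise over triplicate slides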
# [9] = target: Luciferin 4-monooxygenase (Photinus pyralis) (UniProt P08659); assay: inhibition of purified Photinus pyralis luciferase – biochemical, luminescence, purified enzyme, 2006 set, primary screen (AID 1141); details: purified firefly luciferase, SteadyGlo luminescence, 30 min; higher = more signal, called active from +8 up or from −8 down;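 note: cell-free assay with purified firefly luciferase at 100 ng per well in PBS; test concentration not given here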
# [10] = tested on: Wnt5a (protein binding on small-molecule microarray); assay: small molecules binding Wnt5a protein – biophysical, small-molecule microarray, 635/667 nm fluorescence, primary screen (AID 1142); details: 635 nm fluorescence, higher = more signal;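 note: fluorescence read at 667 nm with signal to noise per printed feature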
# [11] = ATP-based viability of Huh7 replicon cells – cell-based, CellTiter-Glo luminescence, basal, 48 h, cytotoxicity control for HCV replication inhibitor project, primary screen (AID 1143); details: higher = more signal, called active from +8 up or from −8 down;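 note: Huh7 hepatoma cells carrying a hepatitis C replication reporter with no stimulus; test concentration not given here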
# [12] = Pseudomonas biofilm growth suppression – PAO1 strain, BacTiter-Glo luminescence, LB-PBS, primary screen (AID 1144); details: P. aeruginosa PAO1 biofilm, 12 h, higher = more signal
# [13] = basal CRE-LacZ reporter activity in PC12 – cell-based, unstimulated, primary screen (AID 1145); details: no forskolin, luminescence, 4.5 h, higher = more signal, called active from +8 up or from −8 down
# [14] = forskolin-driven CRE-LacZ activity in PC12 – cell-based, CRE-LacZ reporter, forskolin-stimulated, primary screen (AID 1146); details: luminescence, 4.5 h, higher = more signal, called active from +8 up or from −8 down;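 note: PC12 cells with 6xCRE LacZ reporter stimulated by forskolin 10 µM; beta-galactosidase reporter signal reflecting CREB driven transcription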
# [15] = target: Streptavidin (Streptomyces avidinii) (UniProt P22629); assay: compounds binding control protein streptavidin – biophysical, small-molecule microarray, 635/667 nm fluorescence, artefact control for SMM compound annotation, primary screen (AID 1147); details: higher = more signal;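 note: signal reflects streptavidin binding to arrayed compounds as a control protein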
# [16] = probe aInhba binding on compound microarray – biochemical, small-molecule microarray, 635/667 nm fluorescence, primary screen (AID 1148); details: higher = more signal;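 note: score merges 667nm spot fluorescence with signal-to-noise for antibody binding to printed compounds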
# Torsin-1A (Homo sapiens) [17] = target: Torsin-1A (Homo sapiens) (UniProt O14656); assay: TOR1A wild-type binding on microarray – cell lysate, small-molecule microarray, lysate, 635/667 nm, primary screen (AID 1149); details: COS7 hTOR1A-WT lysate, 635 nm fluorescence, higher = more signal
# Torsin-1A (Homo sapiens) [18] = target: Torsin-1A (Homo sapiens) (UniProt O14656); assay: torsin A mutant lysate binding on microarrays – cell lysate, small-molecule microarray, COS7 lysate, 635/667 nm fluorescence, primary screen (AID 1150); details: COS7 hTOR1A mutant lysate, 635 nm fluorescence, higher = more signal;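 note: score pools 667 nm emission and signal to noise measuring lysate protein binding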
# [19] = tested on: Sonic hedgehog protein (Shh); assay: Sonic hedgehog microarray binding compounds – biochemical, small-molecule microarray, 635/667 nm fluorescence, primary screen (AID 1151); details: 635 nm fluorescence, higher = more signal;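 note: Shh protein binding to compounds spotted on small-molecule microarray slides; score combines spot fluorescence intensity with signal-to-noise across triplicate slides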
# Chain of Fibroblast growth factor 2 (Homo sapiens) (P09038 whole entry, looked up): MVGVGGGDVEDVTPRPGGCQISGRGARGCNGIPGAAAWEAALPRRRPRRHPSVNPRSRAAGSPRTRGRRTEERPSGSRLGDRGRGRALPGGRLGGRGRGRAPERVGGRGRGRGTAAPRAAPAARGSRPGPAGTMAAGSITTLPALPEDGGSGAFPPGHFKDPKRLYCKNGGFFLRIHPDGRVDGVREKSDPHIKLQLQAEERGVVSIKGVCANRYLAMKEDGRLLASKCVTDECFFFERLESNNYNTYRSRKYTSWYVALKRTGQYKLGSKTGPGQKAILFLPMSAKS
# Chain of Luciferin 4-monooxygenase (Photinus pyralis) (P08659 whole entry, looked up): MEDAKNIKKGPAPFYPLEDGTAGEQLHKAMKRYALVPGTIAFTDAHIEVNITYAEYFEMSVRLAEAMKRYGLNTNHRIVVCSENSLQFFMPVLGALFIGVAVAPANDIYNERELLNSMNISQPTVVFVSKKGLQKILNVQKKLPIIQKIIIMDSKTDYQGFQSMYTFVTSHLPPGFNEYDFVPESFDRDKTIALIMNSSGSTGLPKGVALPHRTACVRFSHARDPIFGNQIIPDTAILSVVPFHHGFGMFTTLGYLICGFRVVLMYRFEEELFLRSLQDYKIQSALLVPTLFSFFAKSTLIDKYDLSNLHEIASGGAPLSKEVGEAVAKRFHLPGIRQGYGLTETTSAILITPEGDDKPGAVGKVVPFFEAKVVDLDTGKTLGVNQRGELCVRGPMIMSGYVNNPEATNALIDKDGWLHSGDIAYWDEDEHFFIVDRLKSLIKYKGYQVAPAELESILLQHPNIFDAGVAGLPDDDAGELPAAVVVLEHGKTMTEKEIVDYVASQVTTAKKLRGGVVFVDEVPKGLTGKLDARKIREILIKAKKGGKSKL
# Chain of Torsin-1A (Homo sapiens) (O14656 whole entry, looked up): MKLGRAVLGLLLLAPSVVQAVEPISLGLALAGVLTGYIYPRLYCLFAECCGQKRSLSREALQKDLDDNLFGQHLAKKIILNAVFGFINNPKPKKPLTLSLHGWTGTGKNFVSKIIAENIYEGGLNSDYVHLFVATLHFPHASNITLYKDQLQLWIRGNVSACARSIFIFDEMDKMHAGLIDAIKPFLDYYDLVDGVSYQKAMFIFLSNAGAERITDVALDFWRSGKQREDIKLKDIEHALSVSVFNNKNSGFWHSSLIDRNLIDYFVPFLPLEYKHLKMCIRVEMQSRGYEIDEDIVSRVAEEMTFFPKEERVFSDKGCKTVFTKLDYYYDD
# Chain of Streptavidin (Streptomyces avidinii) (P22629 whole entry, looked up): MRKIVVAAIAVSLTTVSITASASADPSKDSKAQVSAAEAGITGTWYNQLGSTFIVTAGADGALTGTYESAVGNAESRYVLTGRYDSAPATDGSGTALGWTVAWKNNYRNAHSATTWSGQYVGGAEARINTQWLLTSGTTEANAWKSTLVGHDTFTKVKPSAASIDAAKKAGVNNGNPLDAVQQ
# Chain of Focal adhesion kinase 1 (Homo sapiens) (Q05397 whole entry, looked up): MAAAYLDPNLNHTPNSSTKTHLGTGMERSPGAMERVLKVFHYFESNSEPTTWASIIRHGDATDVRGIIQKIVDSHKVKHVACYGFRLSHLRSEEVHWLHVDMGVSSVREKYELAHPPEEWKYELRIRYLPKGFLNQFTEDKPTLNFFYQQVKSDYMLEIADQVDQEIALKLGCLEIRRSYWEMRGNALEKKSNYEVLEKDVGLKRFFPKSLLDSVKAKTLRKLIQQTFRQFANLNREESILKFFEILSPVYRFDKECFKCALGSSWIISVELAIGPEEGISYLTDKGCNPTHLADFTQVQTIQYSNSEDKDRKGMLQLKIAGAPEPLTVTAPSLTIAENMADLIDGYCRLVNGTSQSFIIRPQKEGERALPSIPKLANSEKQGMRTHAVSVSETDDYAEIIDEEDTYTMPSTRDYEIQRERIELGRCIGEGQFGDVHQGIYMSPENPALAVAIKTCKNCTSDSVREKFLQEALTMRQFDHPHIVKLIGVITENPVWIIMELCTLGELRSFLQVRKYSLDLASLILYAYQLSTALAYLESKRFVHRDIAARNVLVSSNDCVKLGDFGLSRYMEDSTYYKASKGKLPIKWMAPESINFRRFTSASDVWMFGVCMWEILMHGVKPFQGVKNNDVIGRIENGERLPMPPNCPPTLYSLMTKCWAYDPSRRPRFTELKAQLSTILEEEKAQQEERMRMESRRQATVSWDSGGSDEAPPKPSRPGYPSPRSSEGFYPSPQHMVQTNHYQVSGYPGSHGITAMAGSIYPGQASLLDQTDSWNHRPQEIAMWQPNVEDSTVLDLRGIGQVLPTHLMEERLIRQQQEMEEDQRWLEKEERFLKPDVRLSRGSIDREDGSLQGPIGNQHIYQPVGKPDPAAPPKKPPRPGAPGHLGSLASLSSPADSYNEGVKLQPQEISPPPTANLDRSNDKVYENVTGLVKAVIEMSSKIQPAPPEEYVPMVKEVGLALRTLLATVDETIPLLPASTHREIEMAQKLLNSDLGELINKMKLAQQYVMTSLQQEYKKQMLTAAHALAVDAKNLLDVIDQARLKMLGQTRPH
# Chain of Follistatin (Homo sapiens) (P19883 whole entry, looked up): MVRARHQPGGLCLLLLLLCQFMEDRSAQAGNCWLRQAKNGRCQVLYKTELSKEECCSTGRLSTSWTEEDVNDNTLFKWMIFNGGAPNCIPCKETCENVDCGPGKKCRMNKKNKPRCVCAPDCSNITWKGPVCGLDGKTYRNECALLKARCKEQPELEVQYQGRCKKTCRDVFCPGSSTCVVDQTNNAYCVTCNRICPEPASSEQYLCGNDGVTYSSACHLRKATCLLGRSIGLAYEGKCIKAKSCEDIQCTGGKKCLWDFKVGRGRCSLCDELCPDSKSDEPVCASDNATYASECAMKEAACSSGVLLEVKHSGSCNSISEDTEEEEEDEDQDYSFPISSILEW
Compound,composite z-score [1],composite z-score [2],composite z-score [3],composite z-score [4],composite z-score [5],composite z-score [6],z-score [7],composite z-score (Lefty1),composite z-score [8],z-score [9],composite z-score [10],z-score [11],z-score [12],z-score [13],z-score [14],composite z-score [15],composite z-score [16],composite z-score (Torsin-1A (Homo sapiens) [17]),composite z-score (Torsin-1A (Homo sapiens) [18]),composite z-score [19]
CC(C)C(=C=CC[C@H](O)c1ccccc1OCCO)CCO,0.526,0.0618,0.101,0.217,0.0251,0.465,0.205,0.653,0.417,0.27 (inactive),-0.0207,-0.334 (inactive),0.00427 (inactive),2.14 (inactive),1.49 (inactive),-0.366,-0.101,-0.0451,0.408,0.569
CCCNC(=O)[C@@]1(C)c2ccccc2C(=O)N(C(C)C)[C@H]1c1ccc(CO)cc1,-0.853,-0.54,0.198,-0.879,-0.127,-0.343,-0.809,-1.38,-0.867,0.33 (inactive),0.182,-4.29 (inactive),-0.744 (inactive),0.0279 (inactive),0.155 (inactive),-0.586,-0.0791,0.398,-0.435,-0.946
[N-]=[N+]=Nc1ccccc1C[C@]1(C(=O)N2CCCCC2)N=C(c2ccc(OCCCO)cc2)O[C@H]1c1ccccc1N=[N+]=[N-],1.6,1.24,0.544,0.945,1.18,0.806,0.591,-0.105,0.811,-3.15 (inactive),0.316,-3.99 (inactive),-0.546 (inactive),0.722 (inactive),-1.69 (inactive),1.04,0.622,0.656,0.951,0.364
CCCC[C@@H]1C[C@H]1[C@@H](NC(=O)c1ccccc1)c1ccc(-c2ccccc2)cc1,0.676,0.818,-0.0867,0.46,0.203,-0.368,-0.232,-0.26,0.348,0.0434 (inactive),-0.0558,-4.35 (inactive),0.257 (inactive),0.0075 (inactive),0.31 (inactive),0.301,-0.0736,-0.256,-0.0118,-1.11
COC(=O)[C@@]1(Cc2ccc(F)cc2)[C@H]2c3cc(C(=O)N(C)C)n(Cc4ccccn4)c3C[C@H]2CN1C(=O)c1ccccc1,1.12,1.26,1.08,0.685,0.251,-0.281,1.04,-0.12,0.647,3 (inactive),-0.0131,-1.17 (inactive),-0.75 (inactive),-0.947 (inactive),0.431 (inactive),0.751,0.349,1.17,1.05,-0.285
